The source of these data is PubChem BioAssay (NCI).

What all share (experiment): NCI-60 one-dose screen, 48 h (100 = growth as untreated, 0 = no growth, -100 = all killed)
Experiment [1] concerns HCT-15 colon. The conditions noted are these: 10 µM unless noted.
The subject of experiment [2] is HT29 colon. Particulars: 10 µM unless noted.
Experiment [3] relates to SNB-75 CNS. Particulars: 10 µM unless noted.
The test system of experiment [4] is SNB-19 CNS. Particulars: 10 µM unless noted.
Experiment [5] concerns U251 CNS. The conditions noted are these: 10 µM unless noted.
For experiment [6], the system named is PC-3 prostate. The conditions noted are these: 10 µM unless noted.
Experiment [7] deals with SK-MEL-5 melanoma. Particulars: 10 µM unless noted.
The subject of experiment [8] is UACC-62 melanoma. Particulars: 10 µM unless noted.
In experiment [9] the test system is LOX IMVI melanoma. The conditions noted are these: 10 µM.
In experiment [10] the test system is SK-MEL-28 melanoma. Particulars: 10 µM unless noted.
In experiment [11] the test system is SK-MEL-2 melanoma. Particulars: 10 µM unless noted.
Experiment [12] concerns EKVX NSCLC. The conditions noted are these: 10 µM unless noted.
The subject of experiment [13] is SN12C renal. Particulars: 10 µM unless noted.
Experiment [14] has as its system UO-31 renal. Particulars: 10 µM unless noted.
For experiment [15], the system named is TK-10 renal. The conditions noted are these: 10 µM unless noted.
Experiment [16] concerns CAKI-1 renal. Particulars: 10 µM unless noted.
For experiment [17], the system named is A498 renal. Particulars: 10 µM unless noted.
Experiment [18] has as its system CCRF-CEM leukemia. The conditions noted are these: 10 µM unless noted.
The test system of experiment [19] is MOLT-4 leukemia. The conditions noted are these: 10 µM unless noted.
Experiment [20] deals with ACHN renal. Particulars: 10 µM unless noted.

About 83,000 compounds went through this panel and 20% of them were active in at least one assay; those are over-represented in the sample as a whole.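 For each line, cells grew in 96-well plates with the test compound present at a single concentration for 48 hours.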 A number with no mark means an inactive call. Calls of active or inactive are those of the source. Rule for the calls: active = growth percent below 10; inactive = the rest.

As for `CSCC[C@@H]1C(=O)N(C)[C@H](C(C)(C)C)N1C(=O)c1ccccc1`, the growth in [1] is 113%; in [2], 116%; in [3] it was 85.2%; in experiment [4], 114%; in [5], 99.3%; in experiment [6], 104%. For the same molecule, the growth in experiment [7] is 106%; in [8], 101%; in [9], 95.4%; in [10] it was 107%; in experiment [11], 106%; in experiment [12], 102%. For the same molecule, the growth was 104% in experiment [13]; 90.4% in [14]; 106% in experiment [15]; 100% in experiment [16]; 126% in [17]; 111% in [18]. The growth in experiment [19] was 116%.

Consider `CC(=O)C1C(=O)C(=O)N(c2cccc([N+](=O)[O-])c2)C1=O` (stereo unspecified), for which the growth was 102% in experiment [1]; 105% in experiment [2]; 93.9% in experiment [3]; 104% in experiment [4]; 97.3% in [5]; 98.2% in [6]. The growth is 107% in experiment [7]; 100% in experiment [8]; 105% in experiment [9]; 107% in [10]; 114% in experiment [11]; 108% in experiment [12]. The growth in experiment [14] was 105%; in [15], 125%; in experiment [20] it was 104%; in experiment [16] it was 102%; in experiment [17], 79.2%; in experiment [18] it was 106%. Besides, the growth in experiment [19] is 101%.

In the case of `COC1OC(C(O)C(O)CO)C(O)C(O)C1O` (stereo unspecified), the growth in experiment [1] is 99.1%; in experiment [2], 100%; in [3], 95.6%; in experiment [4], 105%; in experiment [5], 98.9%; in experiment [6] it was 95.6%. Also, the growth was 107% in [7]; 102% in [8]; 102% in experiment [9]; 101% in experiment [10]; 99.5% in [11]; 94.1% in experiment [13]. Moreover, the growth in experiment [14] was 97.1%; in experiment [15] it was 107%; in [20], 101%; in experiment [16] it was 95.6%; in experiment [17], 107%; in [18] it was 95.4%. In addition, in [19], the growth was 105%.

Take `CCN(Cc1ccc(Cl)c(Cl)c1)c1ccc2nc(N)nc(N)c2c1C`: the growth in [1] was -82.1% (active); in experiment [2], -79.1% (active); in [3], -94.7% (active); in experiment [4], -97.4% (active); in experiment [5] it was -92% (active); in experiment [6], -62.2% (active). In addition, the growth in experiment [7] was -98.2% (active); in experiment [8], -86.1% (active); in [9], -87.5% (active); in [10] it was -95.4% (active); in experiment [11] it was -78% (active); in experiment [12], -56.8% (active). Further, the growth in experiment [14] was -82.7% (active); in experiment [15], -84.3% (active); in experiment [16] it was -67% (active); in experiment [17], -78.2% (active); in experiment [18], -5.59% (active); in experiment [19] it was -59.5% (active).

As to `Nc1ncnc(Nc2ccccc2)n1`, the growth in experiment [1] is 103%; in [2], 108%; in experiment [3], 104%; in experiment [4], 109%; in experiment [5], 111%; in experiment [6], 101%. The growth was 104% in experiment [7]; 115% in experiment [8]; 104% in [9]; 107% in experiment [10]; 103% in [11]; 122% in experiment [12]. The growth in experiment [13] is 105%; in experiment [14] it was 86.5%; in experiment [15] it was 110%; in [16] it was 92.7%; in experiment [17], 128%; in [18] it was 104%. Also, in experiment [19], the growth was 96.2%.

Regarding `COC1OC(C(COC(C)=O)OC(C)=O)C(OC(C)=O)C(OC(C)=O)C1OC(C)=O` (stereo unspecified), the growth was 92.5% in [1]; 105% in experiment [2]; 97.6% in experiment [3]; 99.4% in experiment [4]; 101% in experiment [5]; 107% in [6]. The growth in [7] was 106%; in experiment [8], 110%; in [9], 103%; in [10], 105%; in [11], 113%; in [13], 107%. For the same molecule, the growth is 83.8% in [14]; 107% in experiment [15]; 95.3% in experiment [20]; 96.2% in [16]; 125% in experiment [17]; 104% in experiment [18]. The growth in experiment [19] is 93.5%.

Consider `CC1CC(C)S(=O)(=O)C1` (stereo unspecified), for which the growth in [1] is 103%; in experiment [2], 99.9%; in [3] it was 94.6%; in experiment [4], 108%; in experiment [5], 88.5%; in [6], 104%. Further, the growth in experiment [7] is 101%; in [8] it was 92.9%; in experiment [9], 103%; in experiment [10], 111%; in [11] it was 112%; in experiment [12] it was 108%. For the same molecule, the growth is 101% in experiment [14]; 103% in experiment [15]; 103% in experiment [20]; 106% in experiment [16]; 122% in [17]; 101% in [18]. The growth in experiment [19] was 91.3%.

For the molecule `NC(=S)N/N=C/c1ccc(OC(=O)COc2ccccc2)cn1`, the growth was 76.8% in experiment [1]; 84.1% in experiment [2]; 59.3% in [3]; 74.9% in experiment [4]; 42.3% in experiment [5]; 63.9% in experiment [6]. Further, the growth in experiment [7] is 38.4%; in experiment [8], 13.9%; in [9] it was 19.1%; in experiment [10], 83%; in experiment [11] it was 69.3%; in [12], 109%. In addition, the growth was 24.5% in experiment [14]; 74.7% in [15]; 8.03% (active) in experiment [20]; 3.88% (active) in [16]; 70.5% in experiment [17]; 18.9% in experiment [18]. In experiment [19], the growth is 22.3%.
